# MOR-DOR ag = agonists of OPRM1-OPRD1 heterodimerization, primary screen, cell-based, luminescence | cells | Mu-type opioid receptor (Homo sapiens) + Delta-type opioid receptor (Homo sapiens), … | activation, % at 9.3 µM | 0.3% of 340,000 active; in the data active means activation above about 18%
# HTR2A ag = mouse Htr2a agonists via beta-arrestin recruitment, primary screen, cell-based, luminescence | 5-hydroxytryptamine receptor 2A (Mus musculus), P35363 | CHO-K1 mHTR2A beta-arrestin complementation; percent of 30 µM serotonin response | activation, % at 7.6 µM | 0.66% of 360,000 active;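 active means activation above a run cutoff, the mean activation of all tested compounds plus 3 SD, cut at about 14% in these data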
# HTR5A inv ctr = HTR5A inverse agonists in luminescence cell assay, primary screen, counter-screen for OPRM1-OPRD1 heterodimer inverse agonist project, full-deck HTS; HTR5A cell line, inverse agonism; inhibition, % at 9.3 µM; 0.083% of 340,000 active; AID 504634, 2011; in the data active means inhibition mostly above about 23%, no sharp cut-off; inactive means mostly below about 18%
# Target sequence (P47898 whole entry, looked up): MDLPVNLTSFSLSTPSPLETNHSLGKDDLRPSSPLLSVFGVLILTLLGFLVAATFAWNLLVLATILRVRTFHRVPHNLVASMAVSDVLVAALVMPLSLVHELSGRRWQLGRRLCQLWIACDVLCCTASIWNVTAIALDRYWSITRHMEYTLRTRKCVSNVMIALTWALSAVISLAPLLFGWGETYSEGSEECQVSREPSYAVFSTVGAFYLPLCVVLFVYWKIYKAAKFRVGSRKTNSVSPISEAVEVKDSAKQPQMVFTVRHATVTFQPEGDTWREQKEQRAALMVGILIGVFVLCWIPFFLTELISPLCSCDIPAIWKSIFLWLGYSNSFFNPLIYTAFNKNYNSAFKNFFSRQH
# MOR-DOR inv ag = inverse agonists of MOR-DOR heterodimerization, primary screen, cell-based, luminescence. cell-based MOR-DOR heterodimer luminescence, inverse agonism. inhibition, % at 9.3 µM. 0.21% of 340,000 active. AID 504357, 2011; in the data active means inhibition above about 22%, passing the limit was not always enough
# HTR5A ag ctr = HTR5A agonists in luminescence cell assay, primary screen, counter-screen for OPRM1-OPRD1 heterodimer agonist project, full-deck HTS; 5-hydroxytryptamine receptor 5A (Homo sapiens), P47898; cell-based; activation, % at 9.3 µM; 0.61% of 340,000 active; in the data active means activation mostly above about 9.5%, no sharp cut-off; inactive means mostly below about 7.6%
# MOR ag counter = OPRM1 agonists via beta-arrestin recruitment, confirmation, counter-screen for mouse HTR2A agonist project, cell-based, luminescence, single concentration; shares compounds with HTR2A ag; U2OS OPRM1 beta-arrestin PathHunter; DMSO 0%, DAMGO 9.3 µM 100%; activation, % at 9.3 µM; 5.3% of 2,300 active;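 active means mean activation above the mean of DMSO-only wells plus 3 SD, cut at about 0.5% in these data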
# HTR2A ag conf = mouse HTR2A agonists, beta-arrestin recruitment, confirmation, cell-based, luminescence, CHO-K1 PathHunter, triplicate | 19% of 2,300 active | shares compounds with HTR2A ag | AID 624381, 2012 | activation, % at 7.6 µM | DMSO 0%, 30 µM serotonin 100%;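 active means mean activation across triplicates above the hit threshold derived in the original primary screen, cut at about 15% in these data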
# Hits are given with their value; 0 = inactive; - = not tested or not shown. Shown are actives, neighbours in structure and some others; about 1.6% of the full set was active somewhere.
SMILES,MOR-DOR ag,HTR2A ag,HTR5A inv ctr,MOR-DOR inv ag,HTR5A ag ctr,MOR ag counter,HTR2A ag conf
COc1cc(/C=N/c2oc(C)c(C)c2C#N)cc(Br)c1O,0,0,0,0,0,-,-
Clc1ccc(CN2CCN(c3ccccc3)CC2)cn1,0,22.1,0,0,0,0,80.7
CC(=O)Nc1ccc(CN2CCN(CC(C)C)C(CCO)C2)cc1 (stereo not drawn),0,14,0,0,0,0,0
Cc1ccc(Nc2ccc([N+](=O)[O-])nc2[N+](=O)[O-])cc1,0,15,0,0,0,0,0
CCOC(=O)c1[nH]c2ccccc2c1NC(=O)Nc1ccc(OC)cc1,0,25,0,0,0,0,0
Cc1cc(OCc2nnc(SC(C)C(=O)O)n2Cc2ccccc2)ccc1Cl (stereo not drawn),-,0,-,-,-,-,-
COC(=O)NCCc1cc(OC)c(OC)cc1S(=O)(=O)N1CC(=O)Nc2ccccc21,0,15,0,0,0,0,0
CN1C(=O)CC(Sc2ncccc2C(=O)O)C1=O (stereo not drawn),0,15,0,0,0,0,0
CCCc1nc2ccc(NC(=O)c3cccs3)cc2c(=O)n1Cc1ccccc1Cl,0,0,0,0,0,-,-
c1ccc2c(-c3ccc4nncn4c3)cncc2c1,-,0,-,-,-,-,-
Cc1cc(C)cc(NC(=O)C(C)N2C(=O)c3ccccc3C2=O)c1 (stereo not drawn),0,19.7,0,0,0,0,0
CCCC(=O)NC(c1cccs1)c1cc([N+](=O)[O-])c2cccnc2c1O (stereo not drawn),0,0,0,0,0,-,-
CC1CN(Cc2ccccc2)C(=O)NC1=O (stereo not drawn),0,0,0,0,0,-,-
COc1ccc(NC(=O)NCCCN2CCN(c3cc(C)ccc3C)CC2)cc1,0,0,0,0,0,-,-
O=C(Nc1ccc(F)cc1)Oc1ccc[nH]c1=O,0,15,0,0,0,0,0
CC(=O)Nc1ccc(NC(=O)CCc2c(C)noc2C)cc1,0,0,0,0,0,-,-
C/C=C/C(=O)OCC(=O)Nc1nc2ccc(C)cc2s1,0,26,0,0,0,0,0
CSC1=C(C#N)C(c2ccccc2Cl)C2=C(N1)c1ccccc1C2=O (stereo not drawn),0,0,0,0,0,-,-
CSc1ccc(CCNC(=O)CCc2nnc3ccc(N4CCOCC4)nn23)cc1,0,0,0,0,0,-,-
c1ccc2c(c1)[nH]c1c(N3CCSCC3)ncnc12,0,15.0,0,0,0,0,0
Cc1ccc(CN2CC(N3CCN(Cc4cccc(C)c4)CC3)CS2(=O)=O)cc1 (stereo not drawn),-,31,-,-,-,0,0
O=C(CNC(=O)c1ccccc1F)OCc1nc2ccccc2s1,0,0,0,0,0,-,-
COc1ccc(NC(=O)CCNS(=O)(=O)c2ccc3[nH]c(=O)oc3c2)cc1Cl,0,22,0,0,0,0,0
Cc1ccccc1-n1c(=O)n(Cc2ccccc2)c(=O)c2[nH]cnc21,0,0,0,0,0,-,-
O=C1C(=O)c2ccccc2C(O)=C1c1cccc([N+](=O)[O-])c1,-,20,-,-,-,0,0
NS(=O)(=O)c1ccc(NNC(=O)c2sccc2Cl)cc1,0,0,0,0,0,-,-
Cc1ccc2c(c1)C(=O)C(=O)N2Cc1ccc(Cl)cc1,0,0,0,0,0,-,-
COc1cc(/C=C/C(=O)OCC(=O)Nc2nnc(-c3ccccc3)o2)cc(OC)c1OC,0,0,0,0,0,-,-
Cc1cccc(CCNS(=O)(=O)c2cc3c(cc2C)NC(=O)CO3)c1,0,20.9,0,0,0,0,0

# Screening data as filed in PubChem BioAssay.
